{"source": "the supplement of paper PMC6089552", "tested_on": "A673/TR/shEF", "assay": "cell viability (LOESS-normalised, relative to median of negative controls) (log2 ratio); higher = more viable cells (less compound effect), active = hit call of the paper (over 3 MAD below the median)", "details": "treatment time: 72 h", "procedure,_shortened": "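A673/TR/shEF Ewing sarcoma cells were plated at 1,500 per well in 384-well plates and cultured with or without doxycycline, added 24 h before compounds, to induce EWS-FLI1 shRNA knockdown. Library compounds at two or more concentrations, alongside DMSO controls, were applied for three days. Cell viability was measured by CellTiter-Glo luminescence on an Envision reader. Readings were LOESS-corrected per plate, divided by the median of negative controls and log2-transformed, and hits were wells lying at least three median absolute deviations from the median of all screened wells.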", "key": {"[1]": {"details": "0.25 µM, library screen: screen1, EWS-FLI1 expression: high (no doxycycline)"}, "[2]": {"details": "0.25 µM, library screen: screen1, EWS-FLI1 expression: low (doxycycline-induced shRNA knockdown)"}, "[3]": {"details": "2.5 µM, library screen: screen1, EWS-FLI1 expression: high (no doxycycline)"}, "[4]": {"details": "2.5 µM, library screen: screen1, EWS-FLI1 expression: low (doxycycline-induced shRNA knockdown)"}}, "note": "The whole screen tested about 3,200 compounds, of which about 300 (9.4%) showed activity. This excerpt belongs to a sample that is enriched for actives. A number with no mark means an inactive call.", "data": [{"smiles": "CCC1(O)CC2CN(CCc3c([nH]c4ccccc34)[C@@](C(=O)OC)(c3cc4c(cc3OC)N(C)C3[C@]45CCN4CC=C[C@@](CC)([C@@H](OC(C)=O)[C@]3(O)C(=O)OC)[C@H]45)C2)C1", "note": "(some centres undefined)", "values": [{"measurement": "cell viability (log2)", "setting": "0.25 µM, library screen: screen2, EWS-FLI1 expression: high (no doxycycline)", "value": "-3.54 (active)"}, {"measurement": "cell viability (log2)", "setting": "0.25 µM, library screen: screen2, EWS-FLI1 expression: low (doxycycline-induced shRNA knockdown)", "value": "-0.483 (active)"}, {"measurement": "cell viability (log2)", "setting": "2.5 µM, library screen: screen2, EWS-FLI1 expression: high (no doxycycline)", "value": "-3.67 (active)"}, {"measurement": "cell viability (log2)", "setting": "2.5 µM, library screen: screen2, EWS-FLI1 expression: low (doxycycline-induced shRNA knockdown)", "value": "-0.537 (active)"}]}, {"smiles": "CCC1=C[C@@H]2CN(C1)Cc1c([nH]c3ccccc13)[C@@](C(=O)OC)(c1cc3c(cc1OC)N(C)[C@H]1[C@@](O)(C(=O)OC)[C@H](OC(C)=O)[C@]4(CC)C=CCN5CC[C@]31[C@@H]54)C2", "values": [{"measurement": "cell viability (log2)", "setting": "0.103 µM, library screen: screen3, EWS-FLI1 expression: high (no doxycycline)", "value": "-4.31 (active)"}, {"measurement": "cell viability (log2)", "setting": "0.103 µM, library screen: screen3, EWS-FLI1 expression: low (doxycycline-induced shRNA knockdown)", "value": "-1.05 (active)"}, {"measurement": "cell viability (log2)", "setting": "0.308 µM, library screen: screen3, EWS-FLI1 expression: high (no doxycycline)", "value": "-3.96 (active)"}, {"measurement": "cell viability (log2)", "setting": "0.308 µM, library screen: screen3, EWS-FLI1 expression: low (doxycycline-induced shRNA knockdown)", "value": "-1.11 (active)"}, {"measurement": "cell viability (log2)", "setting": "0.926 µM, library screen: screen3, EWS-FLI1 expression: high (no doxycycline)", "value": "-4.31 (active)"}, {"measurement": "cell viability (log2)", "setting": "0.926 µM, library screen: screen3, EWS-FLI1 expression: low (doxycycline-induced shRNA knockdown)", "value": "-0.811 (active)"}, {"measurement": "cell viability (log2)", "setting": "2.8 µM, library screen: screen3, EWS-FLI1 expression: high (no doxycycline)", "value": "-4.31 (active)"}, {"measurement": "cell viability (log2)", "setting": "2.8 µM, library screen: screen3, EWS-FLI1 expression: low (doxycycline-induced shRNA knockdown)", "value": "-0.798 (active)"}, {"measurement": "cell viability (log2)", "setting": "8.3 µM, library screen: screen3, EWS-FLI1 expression: high (no doxycycline)", "value": "-3.91 (active)"}, {"measurement": "cell viability (log2)", "setting": "8.3 µM, library screen: screen3, EWS-FLI1 expression: low (doxycycline-induced shRNA knockdown)", "value": "-0.769 (active)"}, {"measurement": "cell viability (log2)", "setting": "25 µM, library screen: screen3, EWS-FLI1 expression: high (no doxycycline)", "value": "-3.44 (active)"}, {"measurement": "cell viability (log2)", "setting": "25 µM, library screen: screen3, EWS-FLI1 expression: low (doxycycline-induced shRNA knockdown)", "value": "-0.836 (active)"}]}, {"smiles": "C=CCN1C(=O)C(=C2C(=O)N(C)c3ccccc32)SC1=S", "values": [{"measurement": "cell viability (log2)", "setting": "[1]", "value": 0.145}, {"measurement": "cell viability (log2)", "setting": "[2]", "value": 0.0841}, {"measurement": "cell viability (log2)", "setting": "[3]", "value": 0.0806}, {"measurement": "cell viability (log2)", "setting": "[4]", "value": 0.0634}]}, {"smiles": "CC1(C)C[C@H](O)[C@]23CC[C@@H](O)[C@@](C)(CC[C@@H]12)C3", "values": [{"measurement": "cell viability (log2)", "setting": "[1]", "value": 0.155}, {"measurement": "cell viability (log2)", "setting": "[2]", "value": 0.054}, {"measurement": "cell viability (log2)", "setting": "[3]", "value": 0.181}, {"measurement": "cell viability (log2)", "setting": "[4]", "value": 0.0139}]}, {"smiles": "C=CCNc1nc2ccccn2c(=O)c1/C=C1\\SC(=S)N(CCc2ccccc2)C1=O", "values": [{"measurement": "cell viability (log2)", "setting": "[1]", "value": 0.071}, {"measurement": "cell viability (log2)", "setting": "[2]", "value": 0.0307}, {"measurement": "cell viability (log2)", "setting": "[3]", "value": 0.121}, {"measurement": "cell viability (log2)", "setting": "[4]", "value": 0.134}]}, {"smiles": "CCOC(=O)c1c[nH]c2c(Cl)c(Cl)ccc2c1=O", "values": [{"measurement": "cell viability (log2)", "setting": "[1]", "value": 0.0772}, {"measurement": "cell viability (log2)", "setting": "[2]", "value": 0.122}, {"measurement": "cell viability (log2)", "setting": "[3]", "value": 0.11}, {"measurement": "cell viability (log2)", "setting": "[4]", "value": 0.176}]}, {"smiles": "O=C(O)c1ccc(O)c2c1C(=O)c1cc(O)cc(O)c1C2=O", "values": [{"measurement": "cell viability (log2)", "setting": "[1]", "value": 0.0473}, {"measurement": "cell viability (log2)", "setting": "[2]", "value": -0.0191}, {"measurement": "cell viability (log2)", "setting": "[3]", "value": 0.0745}, {"measurement": "cell viability (log2)", "setting": "[4]", "value": 0.0247}]}, {"smiles": "COc1cc(CN2CCN(Cc3cccnc3)CC2)cc(OC)c1OC", "values": [{"measurement": "cell viability (log2)", "setting": "[1]", "value": 0.0843}, {"measurement": "cell viability (log2)", "setting": "[2]", "value": 0.0394}, {"measurement": "cell viability (log2)", "setting": "[3]", "value": 0.126}, {"measurement": "cell viability (log2)", "setting": "[4]", "value": 0.144}]}, {"smiles": "COc1cc(OC)c(OC)cc1CN1CCN(Cc2cccnc2)CC1", "values": [{"measurement": "cell viability (log2)", "setting": "[1]", "value": 0.0812}, {"measurement": "cell viability (log2)", "setting": "[2]", "value": 0.0446}, {"measurement": "cell viability (log2)", "setting": "[3]", "value": 0.193}, {"measurement": "cell viability (log2)", "setting": "[4]", "value": 0.00403}]}]}
